Our source for the growth values is PubChem BioAssay (NCI).

The panel holds about 83,000 compounds, 20% with a hit somewhere; the sample as a whole holds those more often.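 Testing used 96-well plates and a 48-hour single-concentration exposure. Example: -40 means 40% of the starting cells died.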 Unmarked numbers belong to inactive results. Activity calls are given as the source filed them.

The experiment concerns SK-MEL-5 melanoma. Kind of experiment: NCI-60 one-dose screen, 48 h (100 = growth as untreated, 0 = no growth, -100 = all killed). The note with it: 10 µM unless noted. How it is done:
Growth inhibition of the SK-MEL-5 human tumor cell line is measured as a screen for anti-cancer activity. Cells are grown in 96 well plates and exposed to the test compound for 48 hours. Compounds are tested at a single concentration, which is 10^-5 M for most compounds. The reported endpoint is percent growth (GI% or GIPRCNT), where numbers from 0 - 100% represent growth inhibition, and numbers from -100% - 0 represent cell death. For example, a value of 40 represents 60% growth inhibition. A value of 0 means no net growth occurred over the course of the experiment. A value of -40 indicates 40% of cells at the beginning of the experiment died by the end of the experiment. A value of -100 means all cells are dead at the end of the experiment.
NCI-60 Human Tumor Cell Lines Screen was performed using the standard one-dose NCI protocol, which is described in more detail at https://dtp.cancer.gov/discovery_development/nci-60/default.htm.
Compounds with GIPRCNT values below 10 were considered active. Activity score was based on GIPRCNT using the following formula: […]
Score is 0 for GIPRCNT values of 100 or above, 50 for GIPRCNT values of 0, and 100 for GIPRCNT values of -100.
Take `Fc1ccc(Nc2nc(NCCNc3ccnc4cc(Cl)ccc34)nc(N3CCOCC3)n2)cc1`: the growth was 43.2%.

Consider `Cn1c(=O)c2[nH]c(C3CC=CCC3)nc2n(C)c1=O` (stereo not given), for which the growth is 111%.

On to `CC(C)(C)OC(=O)NC(CSCc1ccccc1)C(=O)ON1C(=O)CCC1=O` (stereo not given), for which the growth was 114%.

On to `NC(=O)CCCN1C/C(=C\c2ccccc2)C(=O)c2ccccc21`, for which the growth is 104%.

For `COc1ccc(S(=O)(=O)n2cc(C(=O)C(=O)Nc3ccncc3)c3ccccc32)cc1F`, the growth is 73.5%.

Turning to `O=[N+]([O-])c1ccc(-c2cn(-c3ccccc3)c(-c3ccccc3)n2)cc1`, the growth was 128%.

On to `COc1ccc(-c2nc(SCCC(C)C)nc(Nc3ccc(F)c(Cl)c3)c2C#N)cc1`, for which the growth was 94.1%.

With `O=C(Oc1ccccc1[N+](=O)[O-])C1CCCN1C(=O)OCc1ccccc1` (stereo not given), the growth was 101%.

For `COc1cc(/C=C/C(=O)c2c(C)nc3ccccc3c2C)ccc1OCCCCOc1cc2c(cc1OC)C(=O)N1CCC[C@H]1C=N2`, the growth is -100% (active).

For `OC(c1cc2cc(Br)ccc2c2cc(Br)ccc12)C1CCCCN1` (stereo not given), the growth is -1.27% (active).

In the case of `Nc1nc(=O)c2ccccc2s1`, the growth was 116%.

With `CN(C)c1oc(C2OC2c2ccccc2)nc1C#N` (stereo not given), the growth was 102%.

`Cc1ccc(S(=O)(=O)NCCCNc2cc(-c3cn(C(C)(C)C)nc3-c3cccc(O)c3)ccn2)cc1`: the growth was 42.8%.

Consider `O=[N+]([O-])c1ccc(/C=C/C2(CCl)OCCO2)cc1`, for which the growth is 104%.

Regarding `O=C(NCCNc1nccc(-n2ccc3cccnc32)n1)c1ccc(C(F)(F)F)cc1`, the growth is 101%.

For `Fc1ccc(-c2nc(-c3nc4ncccc4[nH]3)cc3c2[nH]c2ccccc23)cc1F`, the growth was 28.3%.

`Oc1ccc2cc(Br)ccc2c1-c1c(O)ccc2cc(Br)ccc12`: the growth was 72.8%.

For the molecule `CC(=O)Oc1csc(N(C(C)=O)c2cccc(C(F)(F)F)c2)n1`, the growth was 92.1%.

With `COc1cc(NCCCCCN)c2ncccc2c1`, the growth is 111%.

Regarding `O=S(=O)(NCCNc1nccc(-c2c(-c3ccc(F)cc3)nc3sccn23)n1)c1ccc(F)cc1`, the growth is 70.8%.

In the case of `N=C(N)c1ccc(-c2ccc(-c3ccc(-c4cccs4)s3)s2)cc1`, the growth was 91.4%.

Take `Brc1cccc(-c2cc(-c3ccc4nccnc4c3)[nH]n2)c1`: the growth was 20.9% [25 µM].

With `C=C[C@@H]1C[C@H](O)Cc2c(C)cc(C)cc2N1`, the growth is 96.2%.

As for `CC(C)(C)N1CCC1C(N)=O` (stereo not given), the growth is 107%.

With `Cc1nn(-c2ccc(Cl)cc2)c2ncnc(N/N=C/c3cccc([N+](=O)[O-])c3)c12`, the growth was 105%.

With `C=C1C(=O)O[C@H]2[C@H]1CC/C(Cn1cc(CNC(=O)c3cc4ccccc4[nH]3)nn1)=C\CC[C@@]1(C)O[C@@H]21`, the growth is 64.4%.

Take `O=c1[nH]c(-c2ccccc2)nc(CN2CCCCC2)c1O`: the growth is 111%.

Turning to `CCO/C=N/C1=C(C#N)C(c2ccc(Cl)cc2)c2c(c3ccccc3n(C)c2=O)O1` (stereo not given), the growth was 74.2%.

Take `CN(C)CCN1C(=O)c2ccc3c4c(ccc(c24)C1=O)C(=O)N(CCN=C=S)C3=O`: the growth was -98.8% (active).

As for `O=C(O)/C=C/C(=O)c1ccc(Cl)cc1`, the growth is 107%.

On to `c1cc2[nH]ncc2cc1-c1nc2ccc3[nH]ncc3c2c2c1CCC2`, for which the growth was 56.6%.

Turning to `O=C(Nc1cccc(-n2cc(-c3ccncc3)c(-c3ccc(Cl)c(O)c3)n2)c1)Nc1cc(C(F)(F)F)cc(C(F)(F)F)c1`, the growth was -94.7% (active).

Regarding `NC1=NN(O)C2=CC([N+](=O)[O-])C=CC2=N1` (stereo not given), the growth is 109%.

On to `COc1ccc(C(=O)N2NC(=O)/C(=C/c3ccc(Br)cc3)N=C2c2ccccc2)cc1`, for which the growth is 93.8%.

Regarding `Cc1[nH]c2ccc(F)cc2c1CCNC(=O)C1CCN(C(=O)c2ccccc2)C1` (stereo not given), the growth is 82.2% [25 µM].

Regarding `CC(=O)OC[C@]12CC[C@H]3[C@@H](C[C@H]4O[C@]45CC=CC(=O)[C@]35C)[C@]1(O)CC[C@@]2(O)[C@@](C)(O)C1CC(C)=C(C)C(=O)O1` (stereo not given in full), the growth was -78.7% (active).

On to `COC(=O)C(Sc1ccc(Cl)cc1)C1SC(=S)N(Cc2ccccc2)C1=O` (stereo not given), for which the growth was 101%.

As to `C=C1c2nc3ccccc3n2C=C(c2ccc(Cl)cc2)N1Cc1ccccc1`, the growth is 79.1%.

In the case of `Fc1ccc(CNCCNc2ncnc3c2cnn3-c2ccccc2)cc1`, the growth was 87.4%.

For the molecule `FC(F)(F)c1cccc(-c2cn3c(ccc4ccccc43)n2)c1`, the growth is 92.4%.
